From PubChem BioAssay (NCI)
Compounds without any hit were thinned out: in the full panel of roughly 83,000, 20% have a hit.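 Interpretation: 100, growth as untreated; towards 0, rising growth inhibition; 0, no net growth; 0 to -100, cell death. Compounds scoring below 10 were considered active.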 Active and inactive are the calls of the source.

Experiments:
Experiment in all cases: NCI-60 one-dose screen, 48 h (100 = growth as untreated, 0 = no growth, -100 = all killed)
NCI-H23 lung = settings: 10 µM unless noted
NCI-H226 lung = settings: 10 µM unless noted
NCI-H322M lung = settings: 10 µM unless noted
HOP-62 NSCLC = settings: 10 µM unless noted
NCI-H460 lung = settings: 10 µM unless noted
HOP-92 NSCLC = settings: 10 µM
A549/ATCC NSCLC = settings: 10 µM unless noted
786-0 renal = settings: 10 µM unless noted
COLO 205 colon = settings: 10 µM unless noted
NCI-H522 lung = settings: 10 µM unless noted

Measured: growth

NC/C(=C/F)COc1ccc2nc(NCc3cccnc3)oc2c1
inactive: NCI-H23 lung 92.8% | NCI-H226 lung 94.3% | NCI-H322M lung 111% | HOP-62 NSCLC 77% | NCI-H460 lung 98.8% | HOP-92 NSCLC 116% | A549/ATCC NSCLC 95.3% | 786-0 renal 92.5% | COLO 205 colon 111%

C=C(C)[C@@H]1CC[C@]2(COC)CC[C@]3(C)[C@H](CC[C@@H]4[C@@]5(C)CCCNC(C)(C)[C@@H]5CC[C@]43C)[C@@H]12
inactive: NCI-H23 lung 59.6% | NCI-H226 lung 74.1% | NCI-H322M lung 82.6% | HOP-62 NSCLC 71.1% | HOP-92 NSCLC 74.9% | A549/ATCC NSCLC 39% | 786-0 renal 31.4%
active: NCI-H460 lung -30% | COLO 205 colon -49.2%

COc1ccc(-n2c(/C=C3\C(=O)Nc4ccccc43)ccc2CO)cc1
inactive: NCI-H23 lung 104% | NCI-H226 lung 95.3% | NCI-H322M lung 104% | HOP-62 NSCLC 95.1% | NCI-H460 lung 113% | HOP-92 NSCLC 91.5% | NCI-H522 lung 89.6% | A549/ATCC NSCLC 97% | 786-0 renal 99.1% | COLO 205 colon 114%

COc1c(N2CC3CCCNC3C2)c(F)cc2c(=O)c(C(=O)N/N=C/c3ccc(Br)cc3)cn(C3CC3)c12 (configuration not stated)
inactive: NCI-H23 lung 88.3% | NCI-H226 lung 91.4% | NCI-H322M lung 89% | HOP-62 NSCLC 88.4% | NCI-H460 lung 86% | HOP-92 NSCLC 57.9% | NCI-H522 lung 77.6% | A549/ATCC NSCLC 83.1% | 786-0 renal 85.3% | COLO 205 colon 100%

C#Cc1nc(/C=C/C(=O)c2nccn2C)cs1
inactive: NCI-H322M lung 28.5%
active: NCI-H23 lung -69.3% | NCI-H226 lung 4.67% | HOP-62 NSCLC -44.9% | NCI-H460 lung -47.2% | HOP-92 NSCLC -71% | NCI-H522 lung -60.1% | A549/ATCC NSCLC -3.96% | 786-0 renal -65.9% | COLO 205 colon -30.6%

Nc1nc(Nc2ccccc2SSc2ccccc2Nc2nc(N)nc(-c3cccc(Br)c3)n2)nc(-c2cccc(Br)c2)n1
active: A549/ATCC NSCLC 1.19%
inactive: NCI-H23 lung 31.6% | NCI-H226 lung 47.8% | NCI-H322M lung 94.8% | HOP-62 NSCLC 11.8% | NCI-H460 lung 31.8% | HOP-92 NSCLC 86% | 786-0 renal 79.3% | COLO 205 colon 116%

C/C(=N\O)[C@H]1C[C@]23CC[C@]4(C)[C@H](CC[C@@H]5[C@@]6(C)CC/C(=N/O)C(C)(C)[C@@H]6CC[C@]54C)[C@H]2[C@H](C)C1(C)OC3
inactive: NCI-H23 lung 96.5% | NCI-H226 lung 91.9% | NCI-H322M lung 114% | HOP-62 NSCLC 88.5% | NCI-H460 lung 106% | HOP-92 NSCLC 106% | A549/ATCC NSCLC 94.7% | 786-0 renal 92.1% | COLO 205 colon 116%

CNC(=O)c1cc(-n2ccc3cc(NC(=O)Nc4ccc(N5CCOCC5)c(C(F)(F)F)c4)ccc32)ccn1
inactive: NCI-H23 lung 50.4% | NCI-H226 lung 73.6% | NCI-H322M lung 75.5% | HOP-62 NSCLC 55.7% | NCI-H460 lung 34.3% | HOP-92 NSCLC 56% | A549/ATCC NSCLC 36.4% | 786-0 renal 13.6% | COLO 205 colon 26.4%

O=C(NCCN1CCCC1)c1ccc(-c2nc3ccc4[nH]ncc4c3c3c2CCCC3)cc1
active: NCI-H23 lung -14.8% | NCI-H322M lung 3.73% | NCI-H460 lung -5.93% | HOP-92 NSCLC -15.4% | NCI-H522 lung -29.2% | A549/ATCC NSCLC 6.08% | 786-0 renal 6.43% | COLO 205 colon -14.8%
inactive: NCI-H226 lung 13.6% | HOP-62 NSCLC 15.8%

CC1(C)CC[C@]2(C(=O)N3CCOCC3)CC[C@]3(C)C(=CC[C@@H]4[C@@]5(C)C/C(=C/c6ccccn6)C(=O)C(C)(C)[C@@H]5CC[C@]43C)[C@@H]2C1
inactive: NCI-H23 lung 60.2% | NCI-H226 lung 76.2% | NCI-H322M lung 103% | HOP-62 NSCLC 78.5% | NCI-H460 lung 54.9% | HOP-92 NSCLC 51.1% | A549/ATCC NSCLC 54.5% | 786-0 renal 64.4% | COLO 205 colon 74.2%

O=C1[C@H]2Cc3c([nH]c4ccccc34)[C@@H](c3ccc(Br)cc3)N2C(=O)CN1C1CCN(CC2CCCCC2)CC1
inactive: NCI-H322M lung 16.2% | HOP-62 NSCLC 10.8%
active: NCI-H23 lung -81.3% | NCI-H226 lung -3.54% | NCI-H460 lung -85.7% | HOP-92 NSCLC -59.4% | A549/ATCC NSCLC -77.3% | 786-0 renal -94.6% | COLO 205 colon -90.6%

CN(C)C(=O)c1cc(-c2ccc3ncnc(NCc4ccccc4)c3c2)cnc1N
inactive: NCI-H23 lung 91.6% | NCI-H226 lung 91.8% | NCI-H322M lung 87% | HOP-62 NSCLC 63.2% | NCI-H460 lung 104% | HOP-92 NSCLC 81.1% | A549/ATCC NSCLC 72.9% | 786-0 renal 67.7% | COLO 205 colon 116%

CNC(=O)c1c(NC(=O)c2ccccc2C(F)(F)F)sc2c1CCC(=O)C2
inactive: NCI-H23 lung 13.9% | NCI-H226 lung 64.2% | NCI-H322M lung 105% | HOP-62 NSCLC 98.6% | NCI-H460 lung 57.4% | A549/ATCC NSCLC 70.9% | 786-0 renal 39.6% | COLO 205 colon 16.2%
active: HOP-92 NSCLC 1.45%

C[C@@H](Nc1ncnc2ccc(-c3cnc(Cl)c(NS(C)(=O)=O)c3)cc12)c1ccccc1
active: HOP-92 NSCLC -1.13%
inactive: NCI-H23 lung 55.7% | NCI-H226 lung 64.6% | NCI-H322M lung 68.2% | HOP-62 NSCLC 36.8% | NCI-H460 lung 60.5% | A549/ATCC NSCLC 54.2% | 786-0 renal 45.4% | COLO 205 colon 80.2%

COc1cc(-c2nn(C(C)(C)C)cc2-c2ccnc(NCCCNS(=O)(=O)c3ccc(C)cc3)n2)ccc1Cl
inactive: NCI-H23 lung 84.1% | NCI-H226 lung 70.9% | NCI-H322M lung 86% | HOP-62 NSCLC 70.8% | NCI-H460 lung 86.7% | HOP-92 NSCLC 70.2% | A549/ATCC NSCLC 59.7% | 786-0 renal 83.2% | COLO 205 colon 107%

C#Cc1nc(C(=O)NCCC(=O)Nc2ccc(NC(=O)c3ccc(/C=C/C(=O)c4nccn4C)cc3)cc2)cs1
active: 786-0 renal -59.8%
inactive: NCI-H23 lung 33.1% | NCI-H226 lung 74.9% | NCI-H322M lung 62.2% | HOP-62 NSCLC 24.1% | NCI-H460 lung 33.9% | HOP-92 NSCLC 120% | A549/ATCC NSCLC 55.8% | COLO 205 colon 56.1%

N#Cc1c(-c2cccs2)cc(-c2cnccn2)nc1SCC(=O)c1ccc(F)cc1
inactive: NCI-H23 lung 90.6% | NCI-H226 lung 89.3% | NCI-H322M lung 97.8% | HOP-62 NSCLC 76.4% | NCI-H460 lung 103% | HOP-92 NSCLC 76% | A549/ATCC NSCLC 86.6% | 786-0 renal 88.6% | COLO 205 colon 105%

CCCn1cnc2c(c1=N)C(c1ccc(F)cc1)c1sc3c(CC)cccc3c1O2 (configuration not stated)
inactive: NCI-H23 lung 12.4% | NCI-H322M lung 52% | HOP-62 NSCLC 28.2% | HOP-92 NSCLC 34.2% | A549/ATCC NSCLC 17%
active: NCI-H226 lung -2.38% | NCI-H460 lung 2.7% | 786-0 renal 5.1% | COLO 205 colon -51.5%

O=C(Nc1ccc(N=Cc2c(O)[nH]c3ccccc23)cc1)Nc1nccs1
inactive: NCI-H23 lung 37.8% | NCI-H226 lung 30% | NCI-H322M lung 52.8% | HOP-62 NSCLC 37.3% | NCI-H460 lung 16.8% | HOP-92 NSCLC 49.8% | A549/ATCC NSCLC 56.6% | 786-0 renal 52.9% | COLO 205 colon 25.7%

Oc1cccc2ccc(-c3nnc(SCc4ccc(O)c5ncccc45)o3)nc12
inactive: NCI-H226 lung 35.2% | NCI-H322M lung 39.9% | HOP-62 NSCLC 25.8% | A549/ATCC NSCLC 15.9% | 786-0 renal 21.1% | COLO 205 colon 31.7%
active: NCI-H23 lung 3.67% | NCI-H460 lung 1.33% | HOP-92 NSCLC -16%

O=C(NNc1nc2cc(F)c(F)cc2n2c(CN3CC4CNCC4C3)ccc12)c1cnccn1 (configuration not stated)
inactive: NCI-H23 lung 26.7% | NCI-H226 lung 16.8% | NCI-H322M lung 26.7% | HOP-62 NSCLC 10.8% | HOP-92 NSCLC 37.4% | A549/ATCC NSCLC 16.9% | 786-0 renal 16.5% | COLO 205 colon 11.4%
active: NCI-H460 lung 1.73%

CC(C)(O)c1cncc(-c2ccc3ncnc(NCc4ccccc4)c3c2)c1
inactive: NCI-H23 lung 71.1% | NCI-H226 lung 74.8% | NCI-H322M lung 102% | HOP-62 NSCLC 66% | NCI-H460 lung 97.6% | HOP-92 NSCLC 72.3% | A549/ATCC NSCLC 85% | 786-0 renal 76.3% | COLO 205 colon 113%

O=C(Nc1ccc2c(ccn2Cc2ccccn2)c1)c1ccnnc1
inactive: NCI-H23 lung 94.6% | NCI-H226 lung 87.3% | NCI-H322M lung 98.5% | HOP-62 NSCLC 76.4% | NCI-H460 lung 104% | HOP-92 NSCLC 87.6% | A549/ATCC NSCLC 91.4% | 786-0 renal 86% | COLO 205 colon 110%

Cc1noc(C)c1CSc1nc2ccccc2n1-c1ccccc1
inactive: NCI-H23 lung 90.9% | NCI-H226 lung 95.6% | NCI-H322M lung 104% | HOP-62 NSCLC 69% | NCI-H460 lung 107% | HOP-92 NSCLC 74.7% | A549/ATCC NSCLC 91.2% | 786-0 renal 82.6% | COLO 205 colon 105%

NS(=O)(=O)c1ccc(Nc2nc(N/N=C/c3ccccn3)nc(Nc3ccccc3)n2)cc1
active: NCI-H23 lung -7.29% | NCI-H226 lung -49.1% | NCI-H322M lung -9.94% | HOP-62 NSCLC -28.6% | NCI-H460 lung 3.8% | HOP-92 NSCLC -46.6% | 786-0 renal 8.47% | COLO 205 colon -42.1%
inactive: A549/ATCC NSCLC 35.1%

NC(N)=Nc1ccc(Oc2cccc(NC(N)=Nc3ccc(Cl)c(C(F)(F)F)c3)c2)cn1
inactive: NCI-H23 lung 39.4% | NCI-H226 lung 71.9% | NCI-H322M lung 37.9% | HOP-62 NSCLC 52.1% | NCI-H460 lung 19.9% | A549/ATCC NSCLC 42.6% | 786-0 renal 70.3% | COLO 205 colon 22.7%
active: HOP-92 NSCLC -1.32%

CCn1c(SCC(=O)Nc2cccc(C(=O)/C=C/c3cc(OC)c(OC)c(OC)c3)c2)nc2ccccc2c1=O
active: NCI-H23 lung -17.1% | NCI-H460 lung 2.34%
inactive: NCI-H226 lung 11.5% | NCI-H322M lung 54.4% | HOP-62 NSCLC 53.8% | HOP-92 NSCLC 34.6% | A549/ATCC NSCLC 41.1% | 786-0 renal 30.2% | COLO 205 colon 102%
